# Values joined by “and” are separate entries in the source; they are usually repeats but may differ in a detail not shown here. Equal values may be shown once.
# System: HCC1569
# Experiment: cell number relative to DMSO (% of DMSO); higher = more cells (less growth inhibition / toxicity)
# Conditions: concentration: 10 µM; 24 h
# Method in brief: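 H1.0 nuclear intensity or cell number is expressed as percent of the plate control, with the median of replicates taken. HCC1569 and TDF cells were treated with compounds at 10 µM for 24 h at 37 °C, in triplicate, then fixed and immunostained for H1.0 with DAPI as a nuclear stain. HCC1569 values were smoothed to correct for positional effects.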
# 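Also: TDF denotes transformed human dermal fibroblasts of mesenchymal origin.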
row,Structure (SMILES),cell number
1,Cc1nc(-c2ccc(-c3ccc(C(=O)N4CCc5cc6c(cc54)C4(CCN(C)CC4)CO6)cc3)c(C)c2)no1.Cl,70.1
2,CC1OC(=O)C(C(C)C)NC(=O)C(C(C)C)OC(=O)C(C(C)C)NC(=O)C(C)OC(=O)C(C(C)C)NC(=O)C(C(C)C)OC(=O)C(C(C)C)NC(=O)C(C)OC(=O)C(C(C)C)NC(=O)C(C(C)C)OC(=O)C(C(C)C)NC1=O (centres undefined) [Valinomycin],65
3,COc1ccc(C(=O)OC2CC3CCC(C2)N3C)cc1OC (centres undefined) [Convolvamine],105
4,C1CCc2nnnn2CC1 [Pentylenetetrazole],102
5,CC(=CC=CC(C)C(=O)O)C1CNC(C(=O)O)C1CC(=O)O (centres undefined) [Domoic acid],101
6,CNCC(O)c1ccc(O)cc1 (racemic),108
7,CP(=O)(O)CCCN.Cl,102
8,CCCCCC=CC=CC(CCCCCCCC(=O)O)OO (centres undefined),101
9,COC(C)C(O)(C(=O)OCC1=CCN2CCC(O)C12)C(C)C (centres undefined) [Heliotrine],99.8
10,COCC1OC(=O)c2coc3c2C1(C)C1=C(C3=O)C2CCC(=O)C2(C)CC1OC(C)=O (centres undefined) [Wortmannin from Penicillium funiculosum],41.7
11,CCCN1CCCC2Cc3nc(N)ncc3CC21.Cl.Cl (centres undefined) [Quinelorane dihydrochloride],99.7
12,Br.CCCN(CCC)C1CCc2ccc(O)cc2C1 (stereo not drawn) [R-(+)-7-Hydroxy-DPAT hydrobromide],99.8
13,CCCN1CCCC2Cc3[nH]ncc3CC21 (racemic),99.6
14,COc1cc(=O)oc(C=CC=CC=CC(C)=CC2(C)OC(C)C(C)(O)C2O)c1C (centres undefined) [Citreoviridin],36.3
15,COC1CC(CC2CCC(C)C(C(C)C(=O)[O-])O2)OC2(OC(C)(C3CCC(C)(C4OC(C5OC(O)(CO)C(C)CC5C)CC4C)O3)CC2C)C1C.[Na+] (centres undefined) [Nigericin],53.3
16,CC1CCC2N(C1)CC1C3CC4C(CC(=O)C5CC(O)CCC54C)C3CCC1C2(C)O (centres undefined) [Imperialine],102
17,CCCN(CCC)C(=O)Cc1c(-c2ccc(Cl)cc2)nc2c(Cl)cc(Cl)cn12,103
18,CC(O)=C(C#N)C(=O)Nc1cc(Br)ccc1Br,100 and 108
19,COc1ccc2c(c1O)-c1cccc3c1C(C2)N(C)CC3.Cl (stereo not drawn) [R(-)-Apocodeine hydrochloride],103
20,NC(=O)c1cc(N2CC2)c([N+](=O)[O-])cc1[N+](=O)[O-],96.1

row,Structure (SMILES),cell number
1,CCCCCCC(C)(C)c1ccc(C2CC(O)CCC2CCCO)c(O)c1 (centres undefined),99.3
2,C=C1C(C)C2C(Cc3ccccc3)NC(=O)C23C(OC(C)=O)C=CC(C)(O)C(=O)C(C)CC=CC3C1O (centres undefined) [Cytochalasin D],69.1
3,Br.COC1CC=C2CCN3CCC4=C(CC(=O)OC4)C23C1 (stereo not drawn) [Dihydro-beta-erythroidine hydrobromide],104
4,COc1cc2c(cc1O)CC1c3c(cc(O)c(OC)c3-2)CCN1C (centres undefined) [Boldine],103
5,COc1ccc2c(c[n+](C)c3c4cc5c(cc4ccc23)OCO5)c1OC.[Cl-] [Chelerythrine Chloride],90.9
6,CC(Cc1ccc(OCC(=O)[O-])cc1)NCC(O)c1cccc(Cl)c1.[Na+] (centres undefined),104
7,C[Se]CC(N)C(=O)O.Cl (centres undefined) [Se-(methyl)selenocysteine hydrochloride],99.6
8,CN1CCc2cccc(Cl)c2CC1.Cl,103
9,CN1CC(C(=O)NC2(C)OC3(O)C4CCCN4C(=O)C(Cc4ccccc4)N3C2=O)CC2c3cccc4[nH]cc(c34)CC21.CS(=O)(=O)O (centres undefined) [Dihydroergotamine mesylate],98.8
10,CC[N+](CC)(CC)CC.[Cl-] [Tetraethylammonium chloride],101
11,O=C([O-])Cc1ccccc1.[Na+] [Sodium Phenylacetate],96.8
12,CC(C)N(CCC(C(N)=O)(c1ccccc1)c1ccccn1)C(C)C.O=P(O)(O)O (centres undefined) [Disopyramide phosphate],106
13,CC1(C)CCCC(C)(C)N1[O],99.1
14,C[N+](C)(C)CC(=O)O.[Cl-] [Betaine hydrochloride],104
15,COC1C(O)C(C)OC(OC2C(Oc3cccc4c(O)c5c(=O)oc6ccc(C)c7c(=O)oc(c34)c5c67)OC(C)C(O)C2O)C1O (centres undefined) [Chartreusin],105
16,Cl.NCC(O)c1ccc(O)cc1 (racemic),99.3
17,NC(CCCCCP(=O)(O)O)C(=O)O (stereo not drawn) [D(-)-2-Amino-7-phosphonoheptanoic acid],99.9
18,CNC(=O)OCC[N+](C)(C)C.[Cl-] [Methylcarbamylcholine chloride],101
19,Cl.Clc1cc(I)cc(Cl)c1NC1=NCCN1 [p-Iodoclonidine hydrochloride],102

# From the supplement of paper PMC7156485
